We go through 76 compounds from PubChem BioAssay AID590 (National Center for Advancing Translational Sciences (NCATS), 2007).

Structures are written as SMILES. About 6,500 (11%) of roughly 59,000 compounds were called active. Roughly 15% stayed inconclusive and do not appear here. Rule as the data show it: active = max dye-equivalent concentration above about 10 nM; inconclusive = mostly about 1.1 nM to 9.6 nM; inactive = weaker than that. For the sample, actives were picked, then their nearest neighbours and some compounds at random.

The experiment is described as follows: qHTS Assay for Spectroscopic Profiling in A350 Spectral Region. The following applies: Compound autofluorescence, 340/450 nm, Alexa 350 dye-equivalents; stronger effect = higher value.
As for `Nc1nnnn1/N=C/c1cccs1`, the max dye-equivalent concentration result was “inactive”.

Turning to `Cc1cc(C)nc(NC(=O)C(C)N2C(=O)c3ccccc3C2=O)n1` (stereo unspecified), the max dye-equivalent concentration entry was “inactive”.

Turning to `CC(=O)Nc1cccc(NC(=O)c2c(-c3ccccc3)noc2C)c1`, the max dye-equivalent concentration result was “inactive”.

Consider `COc1cccc(Cn2c(=O)c(-c3ccccc3)nc3cnc(OC)nc32)c1`, for which the max dye-equivalent concentration entry is “inactive”.

Consider `Cc1ccc(-n2c(SCC(=O)Nc3ccc4c(c3)OCO4)nnc2-c2ccoc2C)cc1`, for which the max dye-equivalent concentration result was “inactive”.

As for `Cc1ccc(S(=O)(=O)C(C#N)c2nc3ccccc3nc2N2CCCC2)cc1C` (stereo unspecified), the max dye-equivalent concentration was 190 nM (active).

For `O=C(O)c1ccc(NC(=O)C2CCCCC2)cc1`, the max dye-equivalent concentration result is “inactive”.

Consider `Cc1cccc(N2CCN(S(=O)(=O)c3ccc4c(c3)c(=O)n(C)c(=O)n4C)CC2C)c1` (stereo unspecified), for which the max dye-equivalent concentration entry is “inactive”.

For `COc1ccc(CNc2ncncc2-c2ccccc2OC)c(OC)c1`, the max dye-equivalent concentration result is “inactive”.

For the compound `COc1ccccc1CNc1ccnc(-c2c(C)noc2C)n1`, the max dye-equivalent concentration result was “inactive”.

`CCc1nc(C)cn1S(=O)(=O)c1cc(OC)c(C)cc1C`: the max dye-equivalent concentration entry was “inactive”.

Regarding `COc1ccc(Cn2c(=O)sc3ccccc32)cc1OC`, the max dye-equivalent concentration result is “inactive”.

On to `Cc1ccc(S(=O)(=O)c2nc(NCCCn3ccnc3)sc2Cl)cc1`, for which the max dye-equivalent concentration entry was “inactive”.

As for `CCC(Oc1ccccc1)C(=O)NCc1cccnc1` (stereo unspecified), the max dye-equivalent concentration result is “inactive”.

In the case of `CC(C)(C)c1nc(NCC2CCCO2)c2nnn(Cc3ccccc3)c2n1` (stereo unspecified), the max dye-equivalent concentration entry is “inactive”.

As to `COC(=O)c1ccc(CSc2nc3ccccc3c(=O)n2-c2cccc(OC)c2)o1`, the max dye-equivalent concentration result is “inactive”.

As to `CN1CCC2(CC1)NC(=O)NC2=O`, the max dye-equivalent concentration entry was “inactive”.

As for `CC(C)C(c1nnnn1Cc1ccccc1)N1CCC(C(N)=O)CC1` (stereo unspecified), the max dye-equivalent concentration result was “inactive”.

Turning to `CCOC(=O)N1CCN(C(=O)CN(C2CCCCC2)S(C)(=O)=O)CC1`, the max dye-equivalent concentration entry is “inactive”.

In the case of `COc1ccc(CCn2nnnc2C(c2ccccc2)N2CCN(C)CC2)cc1OC` (stereo unspecified), the max dye-equivalent concentration result was “inactive”.

Take `COc1ccc(N(CC(=O)NC(C)(C)C)C(=O)c2ccco2)cc1`: the max dye-equivalent concentration result was “inactive”.

As to `COc1cc(NC(=O)N2CCOCC2)cc(OC)c1`, the max dye-equivalent concentration entry was “inactive”.

For the compound `O=C(Nc1ccon1)c1cccc(Cl)c1`, the max dye-equivalent concentration entry was “inactive”.

`Cc1cc(C(F)(F)F)n2ncc(-c3ccccc3)c2n1`: the max dye-equivalent concentration is 12 nM (active).

For the compound `CNc1nc(-c2ccccc2OC)nc2ccccc12`, the max dye-equivalent concentration result is “inactive”.

Regarding `O=C(OCC(=O)N1CCN(C(=O)c2ccco2)CC1)c1ccccc1Cc1ccccc1`, the max dye-equivalent concentration result was “inactive”.

Take `COc1ccc(-n2c(=O)c(-c3cn(C)c4ccccc34)nc3cnc(OC)nc32)cc1`: the max dye-equivalent concentration result is “inactive”.

As to `COC(=O)N1CCC2(CCCN(c3ccncc3)C2)CC1`, the max dye-equivalent concentration result is “inactive”.

As to `COC(=O)c1ccccc1NC(=O)c1cncc(Br)c1`, the max dye-equivalent concentration entry was “inactive”.

Take `O=S(=O)(O)CCN1CCOCC1`: the max dye-equivalent concentration entry is “inactive”.

Take `c1ccc2sc(SCCSc3nc4ccccc4s3)nc2c1`: the max dye-equivalent concentration entry is “inactive”.

With `CCCn1c(=NC(C)=O)c(C(=O)OCC)cc2c(=O)n3ccccc3nc21`, the max dye-equivalent concentration is 4900 nM (active).

For the compound `CCCCSc1nnc(-c2ccc(NC(=O)CC)cc2)n1C`, the max dye-equivalent concentration entry was “inactive”.

As for `CN(C(=O)c1ccno1)c1nnc(-c2cccnc2)s1`, the max dye-equivalent concentration entry is “inactive”.

Consider `COc1ccc(CCNC(=O)CSc2nnc(-c3cccc(F)c3)o2)cc1OC`, for which the max dye-equivalent concentration result was “inactive”.

For the compound `CCOC(=O)N1CC=C2C(C#N)=C(N)C(C#N)(C#N)[C@H](c3cccs3)[C@H]2C1`, the max dye-equivalent concentration is 35 nM (active).

As to `Cc1ccc(-c2ccc(=O)n(CC(=O)NCCCN3CCCCC3)n2)cc1`, the max dye-equivalent concentration entry was “inactive”.

For `CC(=O)Nc1ccc(-c2nn3c(C)nnc3s2)cc1C`, the max dye-equivalent concentration entry is “inactive”.

For the compound `O=C1c2ccccc2C(O)N1Cc1ccccc1` (stereo unspecified), the max dye-equivalent concentration is 26 nM (active).

Regarding `CCOC(=O)c1cc2cc(C)ccc2[nH]1`, the max dye-equivalent concentration result was “inactive”.

Take `CSCCC(Nc1nc2ccccc2s1)C(=O)O` (stereo unspecified): the max dye-equivalent concentration entry was “inactive”.

As to `CCC(c1nnnn1C1CCCC1)N(Cc1cccs1)Cc1cc2cccc(C)c2[nH]c1=O` (stereo unspecified), the max dye-equivalent concentration entry was “inactive”.

As to `Cn1cccc1C(=O)N1CCC2(CC1)CN(c1cccc(-c3ccccc3)c1)C2`, the max dye-equivalent concentration result was “inactive”.

In the case of `COc1ccc(Cc2nnnn2CC(=O)O)cc1`, the max dye-equivalent concentration entry is “inactive”.

`CC1CCCN(c2ccc(C(=O)NCCc3ccccc3)cn2)C1` (stereo unspecified): the max dye-equivalent concentration result is “inactive”.

Take `COCCn1c(=O)[nH]c2cc(C(=O)NCc3cccnc3)ccc2c1=O`: the max dye-equivalent concentration was 38 nM (active).

For the compound `O=C1c2oc3ccc(Br)cc3c(=O)c2C(c2cccc(F)c2)N1CCO` (stereo unspecified), the max dye-equivalent concentration entry is “inactive”.

As to `Cc1noc(C)c1CSc1nnc2ccc3ccccc3n12`, the max dye-equivalent concentration entry is “inactive”.

`CC1(C)Cc2cccc(OCC(=O)Nc3nccs3)c2O1`: the max dye-equivalent concentration result was “inactive”.

As to `C[C@H](NC(=O)OC(C)(C)C)c1nnc(SCC(N)=O)o1`, the max dye-equivalent concentration entry was “inactive”.

Take `CN1CCN(c2ncncc2-c2ccc(C(=O)N(C)C)cc2)CC1`: the max dye-equivalent concentration result was “inactive”.

On to `COc1cccc(NS(=O)(=O)c2ccc3[nH]cc(C(=O)NCCCOC(C)C)c(=O)c3c2)c1`, for which the max dye-equivalent concentration entry was “inactive”.

With `CC(=O)Oc1cccc(N2C(=O)CC(Nc3ccc(N4CCOCC4)cc3)C2=O)c1` (stereo unspecified), the max dye-equivalent concentration result was “inactive”.

Take `CC1CN(C2CCCCC2)c2nc3c(c(=O)n(C)c(=O)n3C)n2C1` (stereo unspecified): the max dye-equivalent concentration result is “inactive”.

For the compound `O=C(N1CCOCC1)N1CCOCC1`, the max dye-equivalent concentration result is “inactive”.

As to `O=C(NCc1ccccn1)c1cc2ccccc2oc1=O`, the max dye-equivalent concentration is 21 nM (active).

With `COc1ccc(OCc2cccc(C(=O)N3CCCC3)c2)cc1`, the max dye-equivalent concentration is 18 nM (active).

For `Fc1ccc(-c2ccc(-c3nn4c(-c5ccco5)nnc4s3)o2)cc1`, the max dye-equivalent concentration is 68 nM (active).

Regarding `CCCS(=O)(=O)N1CCC(C(=O)NCCc2ccc(OC)c(OC)c2)CC1`, the max dye-equivalent concentration result was “inactive”.

In the case of `COCCn1c(=O)c(CCc2ccccc2)nc2cnc(N3CCNCC3)nc21`, the max dye-equivalent concentration was 60 nM (active).

Take `CC(C)(C)OC(=O)c1c(N)n(CCCN2CCCC2=O)c2nc3ccccc3nc12`: the max dye-equivalent concentration is 9100 nM (active).

Take `COc1c(O)cccc1-c1nnn(CCC(=O)OCC(=O)c2ccccc2)n1`: the max dye-equivalent concentration entry is “inactive”.

Take `CCN1CCN(C(=O)CN(C)S(=O)(=O)c2ccc(OC)cc2)CC1`: the max dye-equivalent concentration entry was “inactive”.

In the case of `CN(C)c1ccc(CNC23CN4CN(CN(C4)C2)C3)cc1`, the max dye-equivalent concentration result is “inactive”.

For `CCOC(=O)c1c(CN2CCOCC2)n(-c2ccccc2)c2ccc(O)cc12`, the max dye-equivalent concentration entry was “inactive”.

For the compound `Clc1ccc(Nc2nc(-c3cccs3)cs2)nc1`, the max dye-equivalent concentration result is “inactive”.

With `CCOC(=O)N1CCC(NC(=O)CCc2cn(C)c3ccccc23)CC1`, the max dye-equivalent concentration is 470 nM (active).

For the compound `COc1ccc2[nH]cc(CCNc3ncnc4ccc(-c5ccccc5CN(C)C)cc34)c2c1`, the max dye-equivalent concentration entry was “inactive”.

`CCOC(=O)CSc1nnc(CNC(=O)c2cccs2)n1-c1cc(OC)ccc1OC`: the max dye-equivalent concentration entry was “inactive”.

In the case of `Cc1cc(C)c2nc(N3CCCC3)c(C#N)cc2c1`, the max dye-equivalent concentration was 130 nM (active).

For `CN(C)CCCn1c(N)c(C#N)c2nc(C#N)c(C#N)nc21`, the max dye-equivalent concentration is 620 nM (active).

As for `Cc1ccc2[nH]c3c(c2c1)CN(C(=O)CN1CCN(c2ccccc2)CC1)CC3`, the max dye-equivalent concentration result is “inactive”.

As to `Cc1cccc(N(CC(O)CN(C)C)S(=O)(=O)c2ccccc2)c1` (stereo unspecified), the max dye-equivalent concentration entry is “inactive”.

In the case of `COc1ccc(Oc2ncc3nc(C)c(=O)n(-c4ccccc4)c3n2)cc1`, the max dye-equivalent concentration result is “inactive”.

`Cn1c(=O)c(-c2ccccc2)nc2cnc(N3CCNCC3)nc21`: the max dye-equivalent concentration is 320 nM (active).

For the compound `COc1c(F)c(F)c(-c2csc(N)n2)c(F)c1F`, the max dye-equivalent concentration is 15 nM (active).
